Results on 28 molecules are retold here after PubChem BioAssay (EPA / NIEHS).

One may read the AC50 as the midpoint of the concentration-response curve, whichever way the signal moves.

Calls of active or inactive are those of the source. How the source made its calls: active means hit-call score of the fitted dose curve at least 0.9, where 1 is the maximum; inactive means score below 0.9.

Hepatocyte nuclear factor 3-beta (Homo sapiens), sequence (Q9Y261 whole entry, looked up): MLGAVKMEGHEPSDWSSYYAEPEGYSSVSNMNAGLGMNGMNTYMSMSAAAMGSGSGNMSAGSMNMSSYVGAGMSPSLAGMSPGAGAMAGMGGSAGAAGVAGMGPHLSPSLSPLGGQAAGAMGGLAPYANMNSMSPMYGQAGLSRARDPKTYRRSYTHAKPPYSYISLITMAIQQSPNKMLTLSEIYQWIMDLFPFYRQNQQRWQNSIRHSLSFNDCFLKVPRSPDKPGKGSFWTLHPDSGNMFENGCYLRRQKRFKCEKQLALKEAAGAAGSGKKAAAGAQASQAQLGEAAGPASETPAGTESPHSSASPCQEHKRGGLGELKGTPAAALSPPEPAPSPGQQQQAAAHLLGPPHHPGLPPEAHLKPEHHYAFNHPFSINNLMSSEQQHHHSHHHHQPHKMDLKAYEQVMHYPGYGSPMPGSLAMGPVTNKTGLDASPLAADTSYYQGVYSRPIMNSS

Tested on in one assay: not listed separately
Briefly: ATG_M_19_CIS: Attagene CIS-FACTORIAL HepG2 Assay for M19 Transcription Factor (Internal Marker) (AID 2282939). The settings on record: HepG2 Attagene CIS-FACTORIAL M19 internal marker reporter; actives raise or lower the signal. In outline:
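Following a 24 h exposure, RNA from transfected HepG2 cells was reverse-transcribed, PCR-amplified with reporter-specific primers, end-labelled with 6-FAM and HpaI-digested before capillary separation. Values represent gain or loss versus DMSO.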
As for `Nc1ccc(N=Nc2ccccc2)cc1`, the molecule was called inactive.

For `O=C(O)C1C2CCC(O2)C1C(=O)O` (centres undefined), the molecule was classed as inactive.

Take `CC(O)CCO` (centres undefined): the molecule was classed as inactive.

Consider `CC(C)(C)OOC(C)(C)CCC(C)(C)OOC(C)(C)C`, for which the result was inactive.

Regarding `[O-][Cl+]O`, the call was inactive.

Consider `Nc1ccc(Cl)cc1N`, for which the result was inactive.

`CNC(=O)Oc1cccc2c1OC(C)(C)C2`: the molecule was classed as inactive.

Take `Cc1ccc(N=C=O)cc1N=C=O`: the result was inactive.

Turning to `c1ccc2c(c1)-c1cccc3cccc-2c13`, the AC50 was 0.00801 µM (active).

Turning to `ClC1=C(Cl)C2(Cl)C3C(Cl)C=CC3C1(Cl)C2(Cl)Cl` (centres undefined), the outcome was inactive.

With `COC(=O)c1ccccc1N`, the result was inactive.

On to `c1ccc(C2CO2)cc1` (centres undefined), for which the outcome was inactive.

Take `c1ccc2c(c1)oc1ccccc12`: the outcome was inactive.

`O=Cc1ccco1`: the result was inactive.

With `CCOc1cccc(C2(N3CCN(c4ccccc4)CC3)CCC(C)CC2)c1` (centres undefined), the molecule was classed as inactive.

With `COP(=S)(OC)SCN1C(=O)c2ccccc2C1=O`, the molecule was called inactive.

For the molecule `[Cl-].[Cl-].[Hg+2]`, the molecule was called inactive.

Regarding `O=C(N[C@H](c1ccccc1)[C@@H]1CN2CCC1CC2)c1c(Cl)ccc(C(F)(F)F)c1Cl`, the call was inactive.

Tested on in the next assay: not listed separately
Briefly: ATG_ERE_CIS: Attagene CIS-FACTORIAL HepG2 Assay for Estrogen Response Element (ERE) (AID 2282940). The settings on record: HepG2 ERE cis-reporter, Attagene RNA transcript; actives raise or lower the signal. In outline: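 HepG2, transient cis-reporter units, 24 h exposure. RNA isolated, oligo(dT) RT, reporter-specific PCR, FAM extension, HpaI cut, CE detection. Gain/loss-of-signal vs DMSO.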
`Nc1ccc(N=Nc2ccccc2)cc1`: the AC50 was 27 µM (active).

As to `O=C(Nc1ccccc1)c1ccccc1I`, the AC50 was 30.3 µM (active).

`O=C(Oc1ccc(Br)cc1)N1CCN2CCC1CC2`: the outcome was inactive.

Take `[O-][Cl+]O`: the call was inactive.

Regarding `COc1cc(C=O)cc2c1[C@H](COC(N)=O)[C@]1(OC(C)=O)ON2C[C@H]2[C@@H]1N2C(C)=O`, the AC50 was 51 µM (active).

With `OCCCBr`, the result was inactive.

For `CNC(=O)Oc1cccc2c1OC(C)(C)C2`, the call was inactive.

Consider `Clc1ccc(C(c2ccc(Cl)cc2)C(Cl)Cl)cc1`, for which the AC50 is 19.3 µM (active).

On to `ClC1=C(Cl)C2(Cl)C3C(Cl)C=CC3C1(Cl)C2(Cl)Cl` (centres undefined), for which the AC50 was 24.4 µM (active).

As for `CCOc1cccc(C2(N3CCN(c4ccccc4)CC3)CCC(C)CC2)c1` (centres undefined), the molecule was called inactive.

Tested on in the next assay: not listed separately
Briefly: ATG_Ets_CIS: Attagene CIS-FACTORIAL HepG2 Assay for human Erythroblast Transformation Specific (ETS) (AID 2282941). The settings on record: HepG2 ETS cis-reporter transcription, actives raise or lower the signal. In outline:
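After transient cis-reporter transfection, HepG2 cells receive test chemical for 24 h. Reporter mRNA levels, measured by RT-PCR and capillary electrophoresis fluorescence, are analysed bidirectionally relative to the DMSO baseline.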
Take `Nc1ccc(N=Nc2ccccc2)cc1`: the molecule was called inactive.

For `O=C(O)C1C2CCC(O2)C1C(=O)O` (centres undefined), the molecule was called inactive.

For `O=C(Nc1ccccc1)c1ccccc1I`, the call was inactive.

As for `CC(O)CCO` (centres undefined), the outcome was inactive.

As for `CC(C)(C)OOC(C)(C)CCC(C)(C)OOC(C)(C)C`, the molecule was called inactive.

Take `O=C(Oc1ccc(Br)cc1)N1CCN2CCC1CC2`: the outcome was inactive.

Turning to `[O-][Cl+]O`, the call was inactive.

On to `Nc1ccc(Cl)cc1N`, for which the outcome was inactive.

As for `COc1cc(C=O)cc2c1[C@H](COC(N)=O)[C@]1(OC(C)=O)ON2C[C@H]2[C@@H]1N2C(C)=O`, the AC50 is 12.4 µM (active).

Take `Nc1ccc([N+](=O)[O-])cc1`: the molecule was classed as inactive.

Regarding `OCCCBr`, the call was inactive.

Regarding `CNC(=O)Oc1cccc2c1OC(C)(C)C2`, the result was inactive.

As for `N#CC(Br)(Br)C(N)=O`, the result was inactive.

For `Clc1ccc(C(c2ccc(Cl)cc2)C(Cl)Cl)cc1`, the half-maximal activity concentration (AC50) is 53.8 µM (active).

Take `Cc1ccc(N=C=O)cc1N=C=O`: the call was inactive.

For `c1ccc2c(c1)-c1cccc3cccc-2c13`, the outcome was inactive.

With `ClC1=C(Cl)C2(Cl)C3C(Cl)C=CC3C1(Cl)C2(Cl)Cl` (centres undefined), the molecule was called inactive.

In the case of `COC(=O)c1ccccc1N`, the call was inactive.

For the molecule `c1ccc(NNc2ccccc2)cc1`, the call was inactive.

Turning to `c1ccc(C2CO2)cc1` (centres undefined), the outcome was inactive.

For `c1ccc2c(c1)oc1ccccc12`, the result was inactive.

Consider `O=Cc1ccco1`, for which the call was inactive.

Regarding `CCC(C)c1ccc(O)cc1` (centres undefined), the call was inactive.

`CCOc1cccc(C2(N3CCN(c4ccccc4)CC3)CCC(C)CC2)c1` (centres undefined): the result was inactive.

For `COP(=S)(OC)SCN1C(=O)c2ccccc2C1=O`, the outcome was inactive.

Take `[Cl-].[Cl-].[Hg+2]`: the call was inactive.

In the case of `CCN(CC)N=O`, the molecule was classed as inactive.

For the molecule `O=C(N[C@H](c1ccccc1)[C@@H]1CN2CCC1CC2)c1c(Cl)ccc(C(F)(F)F)c1Cl`, the result was inactive.

A further assay concerns the target Hepatocyte nuclear factor 3-beta (Homo sapiens) (UniProt Q9Y261). Briefly: ATG_FoxA2_CIS: Attagene CIS-FACTORIAL HepG2 Assay for human Forkhead box A2 (FOXA2) (AID 2282942). Conditions: HepG2 cis-reporter transcription factor activity, 24 h; actives raise or lower the signal. In outline: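 Endogenous transcription factor activity was read in HepG2 cells carrying transiently transfected cis-promoter reporter units. After 24 h dosing, reporter mRNA was quantified by RT-PCR and capillary electrophoresis, and values fitted bidirectionally versus DMSO.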
With `Nc1ccc(N=Nc2ccccc2)cc1`, the result was inactive.

On to `O=C(O)C1C2CCC(O2)C1C(=O)O` (centres undefined), for which the molecule was called inactive.

Consider `O=C(Nc1ccccc1)c1ccccc1I`, for which the molecule was called inactive.

On to `CC(O)CCO` (centres undefined), for which the call was inactive.

On to `CC(C)(C)OOC(C)(C)CCC(C)(C)OOC(C)(C)C`, for which the call was inactive.

For `O=C(Oc1ccc(Br)cc1)N1CCN2CCC1CC2`, the molecule was called inactive.

Turning to `[O-][Cl+]O`, the outcome was inactive.

In the case of `Nc1ccc(Cl)cc1N`, the molecule was called inactive.

Turning to `COc1cc(C=O)cc2c1[C@H](COC(N)=O)[C@]1(OC(C)=O)ON2C[C@H]2[C@@H]1N2C(C)=O`, the AC50 is 62.3 µM (active).

In the case of `Nc1ccc([N+](=O)[O-])cc1`, the molecule was classed as inactive.

As to `OCCCBr`, the molecule was called inactive.

On to `CNC(=O)Oc1cccc2c1OC(C)(C)C2`, for which the outcome was inactive.

As to `N#CC(Br)(Br)C(N)=O`, the molecule was classed as inactive.

`Clc1ccc(C(c2ccc(Cl)cc2)C(Cl)Cl)cc1`: the outcome was inactive.

Regarding `Cc1ccc(N=C=O)cc1N=C=O`, the molecule was classed as inactive.

For `c1ccc2c(c1)-c1cccc3cccc-2c13`, the result was inactive.

Take `ClC1=C(Cl)C2(Cl)C3C(Cl)C=CC3C1(Cl)C2(Cl)Cl` (centres undefined): the molecule was classed as inactive.

As to `COC(=O)c1ccccc1N`, the call was inactive.

`c1ccc(NNc2ccccc2)cc1`: the call was inactive.

In the case of `c1ccc(C2CO2)cc1` (centres undefined), the outcome was inactive.

Regarding `c1ccc2c(c1)oc1ccccc12`, the molecule was called inactive.

With `O=Cc1ccco1`, the molecule was called inactive.

On to `CCC(C)c1ccc(O)cc1` (centres undefined), for which the molecule was classed as inactive.

Consider `CCOc1cccc(C2(N3CCN(c4ccccc4)CC3)CCC(C)CC2)c1` (centres undefined), for which the outcome was inactive.

For the molecule `COP(=S)(OC)SCN1C(=O)c2ccccc2C1=O`, the call was inactive.

For the molecule `[Cl-].[Cl-].[Hg+2]`, the call was inactive.

Consider `CCN(CC)N=O`, for which the molecule was called inactive.

As to `O=C(N[C@H](c1ccccc1)[C@@H]1CN2CCC1CC2)c1c(Cl)ccc(C(F)(F)F)c1Cl`, the molecule was classed as inactive.
